Source: PubChem BioAssay AID1159580 (chemical genetic matrix, 2015)
In all, about 5,500 compounds went through this assay and about 2,000 (36%) were called active. Another 18% or so got no clear call; they are omitted. Cut-off read from the data, not from the text of the source: active = normalized growth mostly below about 0.91 (no sharp cut-off); inconclusive = no clear call, values can overlap the other calls; inactive = mostly above about 0.92. The list shows a part of the results.

Assay: chemical genetic growth profiling, strain panel (AID 1159580);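 note: tested at 20 µM; growth read once vehicle control cultures reached saturation at 30 °C; 1 = growth at the plate median or of vehicle wells; lower values mean less growth of the strain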
Details: growth OD

Measured: normalized growth

OC(CCN1CCCCC1)(c1ccccc1)c1ccccc1
inactive: S. cerevisiae deletion strains, locus YJR075W, strain HOC1, hits give low values 1 | S. cerevisiae deletion strains, locus YKL009W, strain mrt4, hits give low values 1.03 | S. cerevisiae deletion strains, locus YKL068W, hits give low values 1.01 | S. cerevisiae deletion strains, locus YKL085W, strain MDH1 (second series), hits give low values 1.07 | S. cerevisiae deletion strains, locus YKL085W, strain MDH1, hits give low values 1.07 | S. cerevisiae deletion strains, locus YKL160W, strain elf1, hits give low values 1.03 | S. cerevisiae deletion strains, locus YKL190W, strain CNB1, hits give low values 1.01 | S. cerevisiae deletion strains, locus YKR001C, strain vps1, hits give low values 1.01 | S. cerevisiae deletion strains, locus YKR026C, strain gcn3, hits give low values 0.993 | S. cerevisiae deletion strains, locus YKR091W, strain srl3, hits give low values 0.993 | S. cerevisiae deletion strains, locus YLL001W, strain dnm1, hits give low values 1.01 | S. cerevisiae deletion strains, locus YLL026W, hits give low values 0.983 | S. cerevisiae deletion strains, locus YLL041C, strain sdh2, hits give low values 0.994 | S. cerevisiae deletion strains, locus YLR027C, strain aat2, hits give low values 1 | S. cerevisiae deletion strains, locus YLR039C, strain RIC1, hits give low values 1.08 | S. cerevisiae deletion strains, locus YLR058C, strain SHM2, hits give low values 1.01 | S. cerevisiae deletion strains, locus YLR102C, strain apc9, hits give low values 1.01 | S. cerevisiae deletion strains, locus YLR113W, strain HOG1, hits give low values 1.05 | S. cerevisiae deletion strains, locus YLR221C, strain rsa3, hits give low values 0.966 | S. cerevisiae deletion strains, locus YLR258W, strain gsy2, hits give low values 0.965 | S. cerevisiae deletion strains, locus YLR262C, strain YPT6 (second series), hits give low values 1.02 | S. cerevisiae deletion strains, locus YLR262C, strain YPT6, hits give low values 1.1 | S. cerevisiae deletion strains, locus YLR268W, strain sec22, hits give low values 1.02 | S. cerevisiae deletion strains, locus YLR320W, strain mms22, hits give low values 0.999 | S. cerevisiae deletion strains, locus YLR330W, strain CHS5, hits give low values 1.01 | S. cerevisiae deletion strains, locus YLR342W, strain FKS1 (second series), hits give low values 1.02 | S. cerevisiae deletion strains, locus YLR342W, strain FKS1, hits give low values 0.993 | S. cerevisiae deletion strains, locus YLR357W, strain rsc2, hits give low values 0.997 | S. cerevisiae deletion strains, locus YLR370C, strain arc18, hits give low values 0.974 | S. cerevisiae deletion strains, locus YLR371W, strain rom2, hits give low values 1.01 | S. cerevisiae deletion strains, locus YLR384C, strain iki3, hits give low values 0.983 | S. cerevisiae deletion strains, locus YLR418C, strain cdc73, hits give low values 1.01 | S. cerevisiae deletion strains, locus YML016C, strain PPZ1, hits give low values 1 | S. cerevisiae deletion strains, locus YML032C, strain rad52, hits give low values 1.01 | S. cerevisiae deletion strains, locus YML120C, strain ndi1, hits give low values 0.978 | S. cerevisiae deletion strains, locus YML124C, strain tub3, hits give low values 1 | S. cerevisiae deletion strains, locus YMR058W, strain fet3, hits give low values 0.996 | S. cerevisiae deletion strains, locus YMR078C, strain ctf18, hits give low values 1.01 | S. cerevisiae deletion strains, locus YMR125W, strain sto1, hits give low values 1.01 | S. cerevisiae deletion strains, locus YMR129W, hits give low values 0.99 | S. cerevisiae deletion strains, locus YMR205C, strain PFK2, hits give low values 1.01 | S. cerevisiae deletion strains, locus YMR223W, strain ubp8, hits give low values 1.01 | S. cerevisiae deletion strains, locus YMR231W, strain pep5, hits give low values 0.995 | S. cerevisiae deletion strains, locus YMR307W, strain GAS1, hits give low values 1.08 | S. cerevisiae deletion strains, locus YNL067W, strain RPL9B, hits give low values 1.02 | S. cerevisiae deletion strains, locus YNL071W, strain lat1, hits give low values 0.993 | S. cerevisiae deletion strains, locus YNL153C, strain GIM3, hits give low values 0.998 | S. cerevisiae deletion strains, locus YNL183C, strain NPR1, hits give low values 0.971 | S. cerevisiae deletion strains, locus YNL209W, strain ssb2, hits give low values 0.987 | S. cerevisiae deletion strains, locus YNL233W, strain BNI4, hits give low values 1.01 | S. cerevisiae deletion strains, locus YNL248C, strain rpa49, hits give low values 1.06 | S. cerevisiae deletion strains, locus YNL250W, strain rad50, hits give low values 1 | S. cerevisiae deletion strains, locus YNL271C, strain bni1, hits give low values 1.02 | S. cerevisiae deletion strains, locus YNL298W, strain CLA4, hits give low values 1.02 | S. cerevisiae deletion strains, locus YNL307C, strain MCK1, hits give low values 1.02 | S. cerevisiae deletion strains, locus YNL322C, strain KRE1 (second series), hits give low values 0.987 | S. cerevisiae deletion strains, locus YNL322C, strain KRE1, hits give low values 1.01 | S. cerevisiae deletion strains, locus YNR049C, strain mso1, hits give low values 0.997 | S. cerevisiae deletion strains, locus YNR052C, strain pop2, hits give low values 1.02 | S. cerevisiae deletion strains, locus YOL006C, strain TOP1, hits give low values 0.958 | S. cerevisiae deletion strains, locus YOL012C, strain htz1 0.814 | S. cerevisiae deletion strains, locus YOL147C, strain pex11, hits give low values 1 | S. cerevisiae deletion strains, locus YOR001W, strain rrp6, hits give low values 0.992 | S. cerevisiae deletion strains, locus YOR061W, strain CKA2, hits give low values 1 | S. cerevisiae deletion strains, locus YOR069W, strain VPS5, hits give low values 1 | S. cerevisiae deletion strains, locus YOR070C, strain gyp1, hits give low values 0.989 | S. cerevisiae deletion strains, locus YOR080W, strain dia2, hits give low values 0.984 | S. cerevisiae deletion strains, locus YOR083W, strain WHI5, hits give low values 1.03 | S. cerevisiae deletion strains, locus YOR106W, strain vam3, hits give low values 1.01 | S. cerevisiae deletion strains, locus YOR136W, strain idh2, hits give low values 1.01 | S. cerevisiae deletion strains, locus YOR144C, strain elg1, hits give low values 1 | S. cerevisiae deletion strains, locus YOR184W, strain ser1, hits give low values 1.02 | S. cerevisiae deletion strains, locus YOR231W, strain MKK1, hits give low values 1.07 | S. cerevisiae deletion strains, locus YOR265W, strain rbl2, hits give low values 0.989 | S. cerevisiae deletion strains, locus YOR270C, strain vph1, hits give low values 0.955 | S. cerevisiae deletion strains, locus YOR290C, strain snf2, hits give low values 1 | S. cerevisiae deletion strains, locus YOR316C, strain cot1, hits give low values 1.02 | S. cerevisiae deletion strains, locus YPL051W, strain arl3, hits give low values 1.06 | S. cerevisiae deletion strains, locus YPL055C, strain LGE1, hits give low values 1.02 | S. cerevisiae deletion strains, locus YPL078C, strain atp4, hits give low values 1.03 | S. cerevisiae deletion strains, locus YPL106C, strain sse1, hits give low values 0.966 | S. cerevisiae deletion strains, locus YPL240C, strain hsp82, hits give low values 0.984 | S. cerevisiae deletion strains, locus YPL241C, strain CIN2, hits give low values 1 | S. cerevisiae deletion strains, locus YPL256C, strain CLN2, hits give low values 1.04 | S. cerevisiae deletion strains, locus YPR119W, strain clb2, hits give low values 1.01 | S. cerevisiae deletion strains, locus YPR141C, strain kar3, hits give low values 1.01 | S. cerevisiae deletion strains, locus YPR163C, strain tif3, hits give low values 1.02 | S. cerevisiae deletion strains, locus YPR167C, strain met16, hits give low values 1.02 | S. cerevisiae deletion strains, strain wtn01, hits give low values 1.01 | S. cerevisiae strains, strain wild type, hits give low values 1.01
